Test results published in PubChem BioAssay (NCI).
Compounds without any hit were thinned out: in the full panel of roughly 83,000, 20% have a hit.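 How to read the values: 0–100, growth inhibition (40 = 60% inhibited); 0, no net growth; -100 to 0, cell death (-40 = 40% of starting cells died; -100 = all dead).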 Calls of active or inactive are those of the source. The calls were made as follows: active = growth percent below 10; inactive = the rest.

test system: RXF 393 renal; experiment: NCI-60 one-dose screen, 48 h (100 = growth as untreated, 0 = no growth, -100 = all killed); conditions: 10 µM unless noted

SMILES	growth
CCCCCCCCCCCCCCCCCC1=NC(C)(C)CN1CC(C)O (configuration not stated)	66.4% (inactive)
C#CC#CC#CC#CC#CC#CC#CC#CCC1OC[C@H](COC(=O)O[C@@H](C(=O)O[C@H]2C[C@@]3(O)[C@@H](OC(=O)c4ccccc4)[C@@H]4[C@]5(OC(C)=O)CO[C@@H]5C[C@H](O)[C@@]4(C)C(=O)[C@H](OC(C)=O)C(=C2C)C3(C)C)[C@@H](NC(=O)c2ccccc2)c2ccccc2)O1 (some centres not stated)	-2.06% (active)
Cc1ccc(Cl)cc1NC(=O)c1sc2nc3c(cc2c1N)C(=O)CCC3	42.1% (inactive)
CC(=O)Oc1ccc(OC(C)=O)c2ccccc12	87.1% (inactive)
O=C(NNC(=O)c1nc2cc(F)ccc2n2cccc12)c1cnccn1	66.4% (inactive)
C[C@H](C(=O)N(CCc1ccc(Cl)c(Cl)c1)Cc1cncs1)[C@@H]1CC[C@H](C[C@H](C)n2cc(CN3CCC(c4ccc(Cl)cc4)CC3)nn2)O1	103% (inactive)
O=C(CC(=O)Nc1cccc(C(=O)O)c1)Nc1cccc(C(=O)O)c1	111% (inactive)
C=C1CC[C@@H]2C(C)(C)[C@@H](O)CC[C@@]2(C)[C@@H]1COc1ccc2ccc(=O)oc2c1	88.5% (inactive)
CCS/C(Nc1ccccc1)=C(\C#N)C(=O)Nc1ccc(OC)cc1	39.5% (inactive)
Nc1nc(NC(=O)Nc2ccc(C(=O)O)cc2)nn1-c1ccc(S(N)(=O)=O)cc1	94.1% (inactive)
N#Cc1c(-c2ccccc2)nc(SCc2nnc(-c3ccc(Cl)cc3)o2)[nH]c1=O	106% (inactive)
CCN(CC)c1ccc(/C=N/NC(=O)Cc2ccc(Nc3ccnc(C(F)(F)F)c3)cc2)c(O)c1	45.8% (inactive)
